The source of these data is PubChem BioAssay AID1159604 (The Scripps Research Institute Molecular Screening Center, 2016).

As usually defined, the IC50 is the midpoint of a concentration-inhibition curve.

Some of the results follow. A number with no mark means an inactive call. Calls of active or inactive are those of the source.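 Rule for the calls: active = IC50 of 10 µM or lower in the counterscreen; inactive = IC50 above 10 µM.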

This assay in a line: optical artefacts quenching TruHits bead signal – biochemical, TruHits beads, AlphaScreen, artefact control for ASK1 inhibitor project, dose response (AID 1159604).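 Note: loss of AlphaScreen light from TruHits beads alone with no ASK1 enzyme present; potency of signal reduction so a low IC50 flags an assay artifact.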 To be noted: signal interference counterscreen.
`Fc1cnc(Nc2ccc(N3CCNCC3)cc2)cc1-n1cnc(Nc2ccccc2)n1`: the IC50 was above 19.2 µM.
The figure for `Cc1cc(Nc2ccc3c(c2)OCO3)nc(Nc2cccc(N(C)C)c2)n1` is 4.88 µM (active); for `Cc1ccccc1-c1cscc1Nc1cnn(-c2cccc(C(=O)Nc3ccc(N4CCOCC4)cc3)c2)c1` it is above 19.2 µM.
The figure for `CN1CCN(c2nc(C3COc4ccccc4O3)nc3ccc(-c4cn[nH]c4)cc23)CC1` (configuration not stated) is above 19.2 µM; for `Nc1nc(Nc2ccc(N3CCOCC3)cc2)cc(-c2ccc3[nH]ccc3c2)n1` it is 11.9 µM.
Consider `COc1cc2nc(Nc3cccc(N(C)C)c3)nc(Nc3cc(OC)c(OC)c(OC)c3)c2cc1OC`, for which the IC50 was 8.29 µM (active).
As for `FC(F)(F)c1cccc(CNc2nc(N3CCN(c4ccccn4)CC3)nc3c2ncn3-c2ccsc2)c1`, the IC50 is above 20 µM.
As for `COc1cc(Nc2nc(N3CCc4ccccc4C3)nc3c2ncn3-c2ccccc2)cc(OC)c1OC`, the IC50 was above 20.1 µM.
The figure for `COc1ccc(CCNc2cc(C)nc(Nc3cccc(N(C)C)c3)n2)cc1` is 4.77 µM (active); for `FC(F)(F)c1cccc(CNc2nc(Nc3ccc(N4CCOCC4)cc3)nc3c2ncn3-c2ccsc2)c1` it is above 20.1 µM.
For `FC(F)(F)c1cccc(CNc2nc(N3CCN(Cc4ccc5c(c4)OCO5)CC3)nc3c2ncn3-c2ccccc2)c1`, the IC50 was above 20.1 µM.
Regarding `c1ccc(-c2ncn[nH]2)c(Nc2ccnc(Nc3ccc(N4CCOCC4)cc3)c2)c1`, the IC50 was above 19.2 µM.
